Data published in PubChem BioAssay (NCI).
About 79,000 compounds went through this panel and 15% of them were active in at least one assay; those are over-represented in the sample as a whole. Calls of active or inactive are those of the source. No stated cut-off is given here; in the data, active means growth inhibition above about 70%; inactive means the rest.

Columns and labels:
[1] = NCI Yeast Anticancer Drug Screen. Data for the rad52 strain (AID 147);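 further: 0% = growth of vehicle-treated control cultures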; conditions: S. cerevisiae rad52 mutant growth inhibition, stronger effect = higher value
In short: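 Inhibition of yeast growth, referenced to vehicle controls, was the measured output for a strain with defective DNA damage repair.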

[2] = NCI Yeast Anticancer Drug Screen. Data for the wt1 strain (AID 149);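 further: 0% = growth of vehicle-treated wt1 cultures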; conditions: S. cerevisiae wt1 strain (SPY 50644) growth inhibition, stronger effect = higher value
In short: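 Vehicle-normalised growth inhibition; strain wt1; compound exposure.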

[3] = NCI Yeast Anticancer Drug Screen. Data for the rad50EPP+ strain (AID 151);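 further: 0% = growth of vehicle-treated control cultures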; conditions: S. cerevisiae rad50 mutant strain, stronger effect = higher value
In short: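 Genetically defined yeast (rad50EPP+, DNA damage repair alteration) is grown with compound, and inhibition of growth is expressed relative to vehicle-treated controls.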

[4] = NCI Yeast Anticancer Drug Screen. Data for the mgt1 strain (AID 153); conditions: S. cerevisiae mgt1 mutant growth inhibition, stronger effect = higher value
In short: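 In the mgt1 strain, test compounds were added and growth inhibition was determined relative to vehicle-treated controls.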

[5] = NCI Yeast Anticancer Drug Screen. Data for the rad50 strain (AID 155);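 further: 0% = growth of vehicle-only cultures of the same strain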; conditions: S. cerevisiae rad50 strain growth inhibition, stronger effect = higher value
In short: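 A DNA repair-deficient yeast mutant serves as the test organism; compound-induced growth inhibition is calculated against vehicle-treated cells.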

[6] = NCI Yeast Anticancer Drug Screen. Data for the mec2-1 strain (AID 157); conditions: S. cerevisiae mec2-1 strain, stronger effect = higher value
In short: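 Each compound was tested on mec2-1 yeast, a strain altered in DNA damage repair or cell cycle control. Growth inhibition is reported relative to vehicle.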

[7] = NCI Yeast Anticancer Drug Screen. Data for the rad14 strain (AID 159);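 further: 0% = growth of vehicle-treated control cultures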; conditions: S. cerevisiae rad14 strain growth inhibition, stronger effect = higher value
In short: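 Vehicle-treated cultures served as the baseline for growth inhibition of a DNA repair-mutant yeast strain exposed to each compound.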

[8] = NCI Yeast Anticancer Drug Screen. Data for the sgs1 mgt1 strain (AID 161);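 further: 0% = growth of cultures given vehicle only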; conditions: S. cerevisiae sgs1 mgt1 strain, stronger effect = higher value
In short: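 Genetically altered yeast, compound exposure, growth inhibition relative to vehicle.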

[9] = NCI Yeast Anticancer Drug Screen. Data for the CLN2oe strain (AID 163);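 further: 0% = growth of vehicle-only control cultures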; conditions: S. cerevisiae CLN2oe strain, stronger effect = higher value
In short: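 First, the altered yeast strain was treated with each compound; second, its growth was measured; finally, inhibition was derived by comparison with vehicle controls.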

[10] = NCI Yeast Anticancer Drug Screen. Data for the cln2 rad14 strain (AID 165);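 further: 0% = growth equal to vehicle treated cultures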; conditions: S. cerevisiae cln2 rad14 strain, stronger effect = higher value
In short: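 Test compounds were added to cln2 rad14 yeast cultures; inhibition of growth was then determined by comparison with vehicle treatment.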

[11] = NCI Yeast Anticancer Drug Screen. Data for the bub3 strain (AID 167); conditions: S. cerevisiae bub3 mutant strain, stronger effect = higher value
In short: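 Inhibition values come from growth of compound-treated mutant yeast normalised to vehicle-treated controls.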

[12] = NCI Yeast Anticancer Drug Screen. Data for the wt2 strain (AID 169);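 further: 0% = growth of vehicle-treated yeast cultures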; conditions: S. cerevisiae wt2 strain growth inhibition, stronger effect = higher value
In short: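 The panel's yeast strains carry defined changes in DNA repair or cell cycle genes. Each strain is grown with compound, and growth loss is scored relative to vehicle.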

[13] = NCI Yeast Anticancer Drug Screen. Data for the mlh1 strain (AID 171);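 further: 0% = growth of vehicle-treated control cultures of the same strain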; conditions: S. cerevisiae mlh1 strain growth inhibition, stronger effect = higher value
In short: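 Inhibition values reflect reduced yeast growth in the presence of compound, referenced to vehicle controls, using a strain chosen for its alteration in DNA repair or cell cycle control.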

[14] = NCI Yeast Anticancer Drug Screen. Data for the sgs1 strain (AID 173);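 further: 0% = growth of vehicle-only control cultures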; conditions: S. cerevisiae sgs1 mutant, stronger effect = higher value
In short: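 Vehicle-treated cultures served as reference for growth inhibition of a yeast strain altered in DNA damage repair or cell cycle control after compound exposure.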

[15] = NCI Yeast Anticancer Drug Screen. Data for the mlh1 rad18 strain (AID 175); conditions: S. cerevisiae mlh1 rad18 strain growth inhibition, stronger effect = higher value
In short: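 Inhibition values reflect reduced growth of mutant yeast versus vehicle-treated controls following compound exposure; the mutations affect DNA damage repair.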

[16] = NCI Yeast Anticancer Drug Screen. Data for the rad18 strain (AID 177); conditions: S. cerevisiae rad18 mutant growth inhibition, stronger effect = higher value
In short: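 Steps: expose repair-mutant yeast to compound; measure growth; express as inhibition relative to vehicle control.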

[17] = at 5.0 µM (retest, dose inferred, filed as 0.5)
[18] = at 50.0 µM (retest, dose inferred, filed as 5.0)

Measured: growth inhibition

O=C1C=C(NCCc2cc(Br)c(O)c(Br)c2)C(=O)c2ncccc21
active: [1]; at 33.0 µM 89% | [1]; at 100.0 µM 94% | [2]; at 100.0 µM 95% | [3]; at 33.0 µM 82% | [3]; at 100.0 µM 90% | [4]; at 100.0 µM 94% | [5]; at 33.0 µM 88% | [5]; [18] 89% | [5]; at 50.0 µM 92.1% | [5]; at 100.0 µM 94% | [6]; [18] 92% | [6]; at 50.0 µM 73.8% | [6]; at 100.0 µM 93% | [7]; at 33.0 µM 82% | [7]; at 100.0 µM 93% | [8]; [18] 83% | [8]; at 50.0 µM 89.5% | [9]; at 100.0 µM 90% | [10]; [18] 90% | [11]; [18] 96% | [11]; at 50.0 µM 95.5% | [11]; at 100.0 µM 94% | [12]; at 100.0 µM 91% | [13]; at 33.0 µM 82% | [13]; at 100.0 µM 96% | [14]; at 33.0 µM 82% | [14]; at 100.0 µM 96% | [15]; [18] 95% | [15]; at 50.0 µM 91% | [16]; at 11.0 µM 75% | [16]; at 33.0 µM 91% | [16]; at 100.0 µM 95%
inactive: [1]; at 1.2 µM 40% | [1]; at 3.7 µM 50% | [1]; at 11.0 µM 54% | [2]; at 1.2 µM 17% | [2]; at 3.7 µM 19% | [2]; at 11.0 µM 27% | [2]; at 33.0 µM 53% | [3]; at 1.2 µM 23% | [3]; at 3.7 µM 38% | [3]; at 11.0 µM 49% | [4]; at 1.2 µM 13% | [4]; at 3.7 µM 15% | [4]; at 11.0 µM 25% | [4]; at 33.0 µM 69% | [5]; at 1.2 µM 18% | [5]; at 3.7 µM 24% | [5]; [17] 1% | [5]; at 11.0 µM 44% | [6]; at 1.2 µM 6% | [6]; at 3.7 µM 21% | [6]; [17] -5% | [6]; at 11.0 µM 28% | [6]; at 33.0 µM 69% | [7]; at 1.2 µM 24% | [7]; at 3.7 µM 21% | [7]; at 11.0 µM 23% | [8]; [17] 4% | [9]; at 1.2 µM -5% | [9]; at 3.7 µM 39% | [9]; at 11.0 µM 41% | [9]; at 33.0 µM 55% | [10]; [17] 21% | [10]; at 50.0 µM 46.2% | [11]; at 1.2 µM -2% | [11]; at 3.7 µM -6% | [11]; [17] 12% | [11]; at 11.0 µM 5% | [11]; at 33.0 µM 68% | [12]; at 1.2 µM 13% | [12]; at 3.7 µM 15% | [12]; at 11.0 µM 26% | [12]; at 33.0 µM 67% | [13]; at 1.2 µM 27% | [13]; at 3.7 µM 27% | [13]; at 11.0 µM 36% | [14]; at 1.2 µM 28% | [14]; at 3.7 µM 29% | [14]; at 11.0 µM 43% | [15]; [17] 21% | [16]; at 1.2 µM 55% | [16]; at 3.7 µM 54%
